Test results as given in PubChem BioAssay (NCATS).
Results filed as inconclusive are left out. Entries that show only a call come without a potency. Values without a mark were called inactive. The source made the active and inactive calls. Calls come from the whole dose curve; as a rule, active = well fitted inhibition curve with a large enough effect; inconclusive = small, poorly fitted or top-dose-only effect; inactive = flat fitted curve, though single readings scatter.

Columns and labels:
CRL-7250 = normal cell line; test: Cytotoxic Profiling of Annotated Libraries Using Quantitative High-Throughput Screening (AID 1296008); settings: Five cell lines viability, CellTiter-Glo ATP luminescence, 48-72 h; max response: hits give low values; note: potency is the fitted concentration of half-maximal effect
Procedure, shortened: (§1)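 Cytotoxicity was measured as CellTiter-Glo ATP luminescence, read after 10 min at room temperature. Compound treatment of the cells lasted 48 or 72 hr at 37 degrees Celsius in a qHTS format.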

HEK293 = test: as above; settings: Five cell lines viability, CellTiter-Glo ATP luminescence, 48-72 h; max response: hits give low values
Procedure, shortened: as §1

HaCat [1] = test: as above; settings: Five cell lines viability, CellTiter-Glo ATP luminescence, 48-72 h; max response: hits give low values
Procedure, shortened: as §1

NIH3T3 = test: as above; settings: Five cell lines viability, CellTiter-Glo ATP luminescence, 48-72 h; max response: hits give low values
Procedure, shortened: as §1

HACAT [2] = test: qHTS assay to identify novel small-molecules to repurpose for Merkel cell carcinoma treatment (AID 1296009); settings: MCC and control cell lines, CellTiter-Glo viability, 72 h; at 44.8 µM (top of the series) unless noted
Procedure, shortened: (§2)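 After compound transfer in DMSO, plates were kept 72 hr at 37 degree celsius. Luminescent ATP signal from CellTiter-Glo served as viability measure, normalized against DMSO and no-cell controls.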

HEK293T = test: as above; settings: MCC and control cell lines, CellTiter-Glo viability, 72 h; at 44.8 µM (top of the series) unless noted
Procedure, shortened: as §2

MCC-13 = test: as above; settings: MCC and control cell lines, CellTiter-Glo viability, 72 h; series mostly up to 46 µM
Procedure, shortened: as §2

MCC-26 = test: as above; settings: MCC and control cell lines, CellTiter-Glo viability, 72 h; series mostly up to 46 µM
Procedure, shortened: as §2

KB-3-1 = test: Cytotoxic Profiling of Annotated Libraries Using Quantitative High-Throughput Screening (AID 1296008); settings: Five cell lines viability, CellTiter-Glo ATP luminescence, 48-72 h; max response: hits give low values; note: potency is the fitted concentration of half-maximal effect
Procedure, shortened: as §1
Note: nearly all actives have a fitted effect of over 60% in size.

SMILES: COc1ccc(CCC(C)=O)cc1
- max response (CRL-7250): -2.07%
- outcome (HEK293): inactive
- outcome (HaCat [1]): inactive
- outcome (NIH3T3): inactive
- outcome (HACAT [2]): inactive
- outcome (HEK293T): inactive
- Potency (MCC-13): inactive
- Potency (MCC-26): inactive

SMILES: O=C(O)CCCC[P+](c1ccccc1)(c1ccccc1)c1ccccc1
- max response (CRL-7250): 1.78%
- outcome (HEK293): inactive
- outcome (HaCat [1]): inactive
- max response (NIH3T3): 3.89%
- outcome (HACAT [2]): inactive
- outcome (HEK293T): inactive
- Potency (MCC-13): inactive
- Potency (MCC-26): inactive

SMILES: O=C(CCOCCOCCOCCOCCC(=O)Nc1c(I)cc(I)c(C(=O)O)c1I)Nc1c(I)cc(I)c(C(=O)O)c1I
- max response (CRL-7250): -8.36%
- outcome (HEK293): inactive
- outcome (HaCat [1]): inactive
- max response (NIH3T3): 0.931%
- outcome (HACAT [2]): inactive
- outcome (HEK293T): inactive
- Potency (MCC-13): inactive
- Potency (MCC-26): inactive

SMILES: O=C(O)CNC(=O)CNC(=O)CNC(=O)CSC(=O)c1ccccc1
- max response (CRL-7250): -5.45%
- max response (HEK293): -4.78%
- max response (HaCat [1]): -1.1%
- max response (KB-3-1): 4.32%
- max response (NIH3T3): 1.99%
- Potency (MCC-13): inactive
- Potency (MCC-26): inactive

SMILES: COC(=O)/C=C\C(=O)OC
- max response (CRL-7250): -5.33%
- outcome (HEK293): inactive
- outcome (HaCat [1]): inactive
- outcome (NIH3T3): inactive
- outcome (HACAT [2]): inactive
- outcome (HEK293T): inactive
- Potency (MCC-13): inactive
- Potency (MCC-26): inactive

SMILES: O=[N+]([O-])c1nccn1CO[C@@H](CO)[C@H](O)CO
- max response (CRL-7250): -17.9%
- max response (HEK293): 4%
- outcome (HaCat [1]): inactive
- max response (KB-3-1): 2.05%
- outcome (HACAT [2]): inactive
- Potency (MCC-13): inactive
- Potency (MCC-26): inactive

SMILES: Nc1cc(C(F)(F)F)ccc1S
- max response (CRL-7250): -0.153%
- max response (HEK293): -4.91%
- outcome (HaCat [1]): inactive
- outcome (NIH3T3): inactive
- outcome (HACAT [2]): inactive

SMILES: CC(NC(CCc1ccccc1)C(=O)O)C(=O)N1C(=O)N(C)CC1C(=O)O (stereo not given)
- max response (CRL-7250): 1.99%
- outcome (HEK293): inactive
- outcome (HaCat [1]): inactive
- max response (NIH3T3): -5.8%
- outcome (HACAT [2]): inactive
- outcome (HEK293T): inactive
- Potency (MCC-13): inactive
- Potency (MCC-26): inactive

SMILES: COC(=O)CCCCC(CCSS/C(CCO)=C(\C)N(C=O)Cc1cnc(C)nc1N)SC(C)=O (stereo not given)
- outcome (CRL-7250): inactive
- outcome (HEK293): inactive
- outcome (HaCat [1]): inactive
- outcome (NIH3T3): inactive
- outcome (HACAT [2]): inactive
- outcome (HEK293T): inactive
- Potency (MCC-13): inactive
- Potency (MCC-26): inactive

SMILES: O=C(Oc1ccccc1)c1ccccc1O
- outcome (CRL-7250): inactive
- outcome (HEK293): inactive
- outcome (HaCat [1]): inactive
- max response (NIH3T3): 3.3%
- outcome (HACAT [2]): inactive
- outcome (HEK293T): inactive
- Potency (MCC-13): inactive
- Potency (MCC-26): inactive

SMILES: CN(C)CCN1CCN(c2cccc(Cl)c2)C1=O
- max response (CRL-7250): -6.51%
- outcome (HEK293): inactive
- outcome (HaCat [1]): inactive
- outcome (NIH3T3): inactive
- outcome (HACAT [2]): inactive
- outcome (HEK293T): inactive
- Potency (MCC-13): inactive
- Potency (MCC-26): inactive

SMILES: C[C@H]1NCc2cc(-c3ccc4c(=O)c(C(=O)O)cn(C5CC5)c4c3OC(F)F)ccc21
- max response (CRL-7250): -16.7%
- max response (HEK293): -17.6%
- max response (HaCat [1]): -3.8%
- max response (KB-3-1): -9.83%
- max response (NIH3T3): 3.52%
- Potency (MCC-13): inactive
- Potency (MCC-26): inactive

SMILES: CCCC(CCC)(C(=O)OCC)C(=O)OCC
- max response (CRL-7250): -5.21%
- max response (HEK293): 2.87%
- outcome (HaCat [1]): inactive
- max response (NIH3T3): 4.44%
- outcome (HACAT [2]): inactive
- Potency (MCC-13): inactive
- Potency (MCC-26): inactive

SMILES: CC(=O)c1ccc(O)c(C(N)=O)c1
- max response (CRL-7250): 1.65%
- outcome (HEK293): inactive
- outcome (HaCat [1]): inactive
- outcome (NIH3T3): inactive
- outcome (HACAT [2]): inactive
- outcome (HEK293T): inactive
- Potency (MCC-13): inactive
- Potency (MCC-26): inactive

SMILES: C[C@@H]1CCC[C@H](C)N1CCCC(O)(c1ccccc1)c1ccccn1 (stereo not given in full)
- max response (CRL-7250): 3.63%
- max response (HEK293): -3.44%
- outcome (HaCat [1]): inactive
- max response (NIH3T3): -1.21%
- outcome (HACAT [2]): inactive
- Potency (MCC-13): inactive
- Potency (MCC-26): inactive

SMILES: Cc1oc(-c2ccccc2)nc1CCC(=O)c1ccc(CC2SC(=O)NC2=O)cc1 (stereo not given)
- max response (CRL-7250): -17.6%
- outcome (HEK293): inactive
- outcome (HaCat [1]): inactive
- max response (NIH3T3): -0.446%
- outcome (HACAT [2]): inactive
- outcome (HEK293T): inactive
- Potency (MCC-13): inactive
- Potency (MCC-26): inactive

SMILES: CO[C@@H]1[C@@H](O[C@@H]2O[C@H](C)[C@@H](O[C@H]3C[C@@](C)(O)[C@@H](O)[C@H](C)O3)[C@H](N(C)C)[C@H]2O)[C@@H](CC=O)C[C@@H](C)[C@@H](O[C@@H]2CC[C@H](N(C)C)[C@@H](C)O2)/C=C/C=C/C[C@@H](C)OC(=O)C[C@H]1OC(C)=O
- outcome (CRL-7250): inactive
- Potency (HEK293): 8.41 µM (active)
- outcome (HaCat [1]): inactive
- max response (NIH3T3): -2.54%
- outcome (HACAT [2]): inactive
- Potency (MCC-13): inactive
- Potency (MCC-26): inactive

SMILES: CN1Cc2cc(C(=O)N3CCC(C4CCNCC4)CC3)ccc2N[C@@H](CC(=O)O)C1=O
- max response (CRL-7250): -4.04%
- max response (HEK293): -1.55%
- outcome (HaCat [1]): inactive
- max response (NIH3T3): 1.44%
- outcome (HACAT [2]): inactive
- Potency (MCC-13): inactive
- Potency (MCC-26): inactive

SMILES: C=C(C)C(=O)OCC(O)CO (stereo not given)
- max response (CRL-7250): 4.35%
- max response (HEK293): -5.25%
- outcome (HaCat [1]): inactive
- max response (NIH3T3): 4.75%
- outcome (HACAT [2]): inactive
- Potency (MCC-13): inactive
- Potency (MCC-26): inactive

SMILES: CCCC(=O)OCOC(=O)C1=C(C)NC(C)=C(C(=O)OC)C1c1cccc(Cl)c1Cl (stereo not given)
- max response (CRL-7250): 4.76%
- max response (HEK293): 0.879%
- outcome (HaCat [1]): inactive
- max response (NIH3T3): 0.493%
- outcome (HACAT [2]): inactive
- Potency (MCC-13): inactive
- Potency (MCC-26): inactive

SMILES: COc1cc2c(cc1OC)C(=O)CC2
- outcome (CRL-7250): inactive
- max response (HEK293): 3.36%
- outcome (HaCat [1]): inactive
- outcome (NIH3T3): inactive
- outcome (HACAT [2]): inactive
- Potency (MCC-13): inactive
- Potency (MCC-26): inactive

SMILES: CCn1ccc(NS(=O)(=O)c2ccc(N)cc2)nc1=O
- max response (CRL-7250): 4.48%
- max response (HEK293): -20.6%
- outcome (HaCat [1]): inactive
- outcome (NIH3T3): inactive
- outcome (HACAT [2]): inactive
- Potency (MCC-13): inactive
- Potency (MCC-26): inactive

SMILES: CC(C)NC(=O)c1ccc(C=O)cc1
- max response (CRL-7250): -4.83%
- outcome (HEK293): inactive
- outcome (HaCat [1]): inactive
- max response (NIH3T3): 3.81%
- outcome (HACAT [2]): inactive
- outcome (HEK293T): inactive
- Potency (MCC-13): inactive
- Potency (MCC-26): inactive
